The results in this text go back to the supplement of paper PMC6555819.

In this assay the test system is VDR:RXRa (NR concentration 270 nM, RXRa partner concentration 90 nM). In words: PBM binding z-score (relative to random genomic background probes); higher = stronger binding; sequences stand for … in GC…GCGATTGACAGCGTAGAATGAAGG
The procedure:
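Protein-binding microarray (Agilent 4x180K custom design, double-stranded 60-nt probes: 5' GC cap, 34-nt variable region, 24-nt constant primer region; full probe sequence given). Purified or IVT nuclear receptor:RXRα heterodimers (3:1 NR:RXRα, mostly 270:90 nM) or homodimers were incubated for 1 h in PBS with 2% milk and no ligand, then detected with Alexa488 antibodies. Fluorescence from o1-orientation probes (~5 replicates averaged) was converted to z-scores against 500 random hg19 background probes. Variable regions are seed direct-repeat (DR0–DR5) sites, all their single-nucleotide variants and half-site ablations.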
The sequence CGAACTTGGTCATTGACAGGACAGTGAATAGTAA registered a PBM binding z-score of 0.0642. Then ATCTCTCGGTAAAGATAGTTCAGTGAATGCAAAT, with 0.595; and CCTAGTTGGTCAGGACGTCACACACCGGATATGA, with 0.236; and ACAGACAGCTGATGAAGGTAACTCAGGCTATCAT, with -0.282. Turning to TCTTGTAGATCAATAGAGGTAAAGAAAGTGCGCT, the PBM binding z-score came to 0.45. The same measure for CAAACTAGGTCACGAAAGGCCAAAGTCGAATGAC: 4.15; for TCTTGTAGATCAAGCAGGTTACGAAAGCCTGAGT: 0.633. Then CCAACTGGGGCAGAAAGGTTACCATACCATCCGG, with 0.976. The sequence TCTGGTTGGTCACGGAGGTCACACACGACGGGTA came in with a PBM binding z-score of 5.92. Then TAGGCTAGGTCATGCGGGCCAGTATAGTGTCGGC, with 2.63.

TGAATGAGGTTACAGATCAGGGAACGTGGCGTCG yielded a PBM binding z-score of 0.932.

TCTGCTAGGGCAGTTGGTCAGCTAACGAGCTGCC came in with a PBM binding z-score of -0.663. Regarding TCTCGGAGGACACGAAAGCTCAGAGCTCGACATC, the PBM binding z-score was -0.282.

For the sequence GATACAGGATCAAGGCCAGAGTACGCGTATTGAT, the PBM binding z-score is -0.308. Then CGTCCAAGGTAATAGGAGGTCAGTGAAGACAGAT, with 2.56; and ATCGAAAGGTCGAAGGTGATTATACCCACCCGAA, with 2.61. Then AGAGACAGGTGATGAAGGTAACTCAGGCTATCAT, with 0.424; and ACTATTAGTTGACTTAGGGCAAACGATACGACGC, with 0.55. In the case of CATACTGGGCCATTCAGAGGTCATTGATCATATG, the PBM binding z-score was determined as 4.15. Then CGTCAAAGTTCAACTAAGGTGACGTAAAGCACGC, with 4.87; and ATATGTAGTTTAAGGGTCATTCAGGTTGGTTCGC, with 5.34; and TTACCAAGGTTAAGGTCGTTGATCCCTCTGTAGA, with 3.3. Then GGAACGAGGGCATTCGAGATGATAGCATGGCGAT, with 1.45. Turning to CCTAGGTGGTCAAGGTCACACACGCTATAGGTAC, the PBM binding z-score was 4.76. The same measure for ACTTACGGGTCAGCGAGGTTATAGCACGCGTATA: 6.97; for TCGATTAGTTGATTAGGGCAACCGAAACAGCGGA: 0.219; for TGAGTGAGGTTATAAGATCAGGGAACGTTGCAAA: 0.806. ACTAGCCGGCCAAGTTTGGGTCACTCAAACAAAG returned a PBM binding z-score of 0.6. Then TCTAGCAGGCCAGAGGGTCACTGAAGAGGTACGG, with 1.52. Then CCTAGTTAGTCAAGGTCACACACGCTATAGGTAC, with 4.26; and GGAACGCGGGCATTCGAGTTGATAGCATGGCGAT, with -0.234. Then CGTCCAAGGTCAGCAGGTCAGTGCAAGCGACGTG, with 3.93; and TCGAATAGGTTAGGGGCATTCAGAATGGCGTCGA, with 0.8.

Sequence CCTTACGGGGCACGAGGTTATAGCACGACGAGCG returned a PBM binding z-score of 0.986. The same measure for TACCCTAGGTCATGCGGGCCAGTATAGTGTCGGC: 3.23; for CAAACTACGTCAAGGTCAAAGTCGGTTTGTGCCA: 4.45; for AGTCAAAGTTCAGGGCGAGGTAACGTAAAGCACG: 3.27. The same measure for ATCGAAAGGTTGAAGGTGAGTATACCCACCCGAA: 0.806. Sequence TCGAGTAGGTTACCAATGCGGCATTCAGCTTTCT displayed a PBM binding z-score of -0.196. Then CCTAGCAGGCCAATCTGGGTCACGCAAGGCTTGA, with 1.14.
